Source: PubChem BioAssay AID602274 (Sanford-Burnham Center for Chemical Genomics, 2012)
Hit rate of the full screen: of about 360,000 compounds, about 160 (0.044%) were called active. Many of the other results were omitted from the sample, so actives are more common in it than they were. Unmarked numbers belong to inactive results. Rule as the data show it: active = survival enhancement above about 18%; inactive = the rest.

Test: compounds raising survival of dissociated human iPSCs – cell-based, ATPlite luminescence, primary screen (AID 602274);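 also: cells exposed to compounds for 16 hours before the ATP read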
Settings: hiPSC single-cell survival, at 20 µM, hits give high values, 100% = ROCK inhibitor wells, 0% = DMSO

Row | Structure (SMILES) | survival enhancement
1 | C1=C(N2CCOCC2)/C(=C/c2nc3ccccc3[nH]2)CC1 | 3.5%
2 | CC(=O)c1ccccc1NC(=O)COC(=O)C1COc2ccccc2O1 (stereo unspecified) | -0.2%
3 | N=C1C(=O)OCC1c1ccccc1NC(=O)CN1CCCCC1 (stereo unspecified) | -0.4%
4 | CCOc1ncccc1C(=O)Nc1ccc2c(c1)OCCO2 | 0.1%
5 | COc1ccc(-c2ccc(CNCCCN3CCOCC3)o2)cc1Cl | -1.8%
6 | Nc1ncnc2c1ncn2[C@@H]1O[C@H](C(=O)NCC(F)(F)F)[C@@H](O)[C@H]1O | 1.8%
7 | COC(=O)c1ccc(CN2CCCC(C(=O)Nc3cccc(-n4cnnn4)c3)C2)cc1 (stereo unspecified) | 0.6%
8 | C/C(=N\NS(=O)(=O)c1ccccc1)c1c(O)cc(C)oc1=O | -0.4%
9 | COC(=O)C1=NNC2(c3ccc(C)cc3)C(=O)N(c3cccc(C)c3C)C(=O)C12 (stereo unspecified) | 1.4%
10 | CCn1c2c(c3ccc(OC)cc31)CCCC2=O | 0.7%
11 | O=C(CCc1[nH]c2ccccc2c1Sc1ccccc1)N(CCO)CCO | -1%
12 | C[n+]1ccccc1C1CCCC/C1=N\Nc1ccc([N+](=O)[O-])cc1[N+](=O)[O-] (stereo unspecified) | -1.7%
13 | CCNC(=O)N1CCCC(C(=O)c2ccc(-c3ccccc3)cc2)C1 (stereo unspecified) | 1.4%
14 | CN(C)c1ccnc(Oc2ccc(F)cc2)c1C#N | 1.8%
15 | CCc1nc2ccccc2n(CCOCCOCCn2c(=O)c(CC)nc3ccccc32)c1=O | 2.6%
16 | O=C(N/N=C1\CCSC1)c1cc(Cl)ccc1O | 1.9%
17 | COc1ccc(N2C(=O)/C(=C\c3ccco3)N=C2SCC(N)=O)cc1Cl | -1.3%
18 | COc1cccc(CNC(=O)CCN2C(=S)NC(C)(C)CC2C)c1 (stereo unspecified) | -0.7%
19 | CN1CCN(C(=O)c2ccc(-c3cc4nc(NCc5cccnc5)n(C)c(=O)c4s3)cc2)CC1 | -0.7%
20 | O=C(NCc1cccnc1)c1cc(C2CCCN(C(=O)C3CCCCC3)C2)on1 (stereo unspecified) | 0.4%
21 | CCNC(=O)Nc1ccc(S(=O)(=O)Nc2cnc(C)nc2C)cc1 | -0.1%
22 | CC(C)CN(CC(C)C)CC(O)CN(c1ccccc1)S(=O)(=O)c1ccccc1[N+](=O)[O-] (stereo unspecified) | -0.3%

Row | Structure (SMILES) | survival enhancement
23 | CC(C)(C)NC(=O)Cn1nnc(-c2ccccc2Cl)n1 | 1%
24 | CN(Cc1ccc(C(F)(F)F)cc1)C(=O)[C@H]1O[C@@H](n2cnc3c(N)ncnc32)[C@H](O)[C@@H]1O | 20.3% (active)
25 | CC(=O)OCCN(CCCn1c(-c2ccncc2)nc2ccccc21)c1nc(-c2ccc(C)cc2)cs1 | 0.8%
26 | CC(C)CC(CC(C)C)=NNC(=O)c1ccc(CSc2nncn2C)cc1 | 2.3%
27 | COCCNC(=S)c1ccc(OC)cc1 | 5.9%
28 | COCc1cc(C)nc2sc3c(=O)n(-c4cccc5ccccc45)nnc3c12 | 4.5%
29 | COc1ccc(C(C(=O)NCc2ccccc2)N(Cc2cccs2)C(=O)c2cnccn2)cc1 (stereo unspecified) | 6.6%
30 | c1ccc2cc3c(NCCN4CCOCC4)ccnc3cc2c1 | -2.3%
31 | O=C(CSc1nnc(CN2CCCC2)n1-c1ccc(F)cc1)c1ccc2c(c1)OCO2 | 0%
32 | O=C(Nc1cccnc1)c1ccc(Cl)cc1[N+](=O)[O-] | -1.2%
33 | Cc1ccc(Nc2c(O)nc[nH]c2=O)cc1C | 0.4%
34 | Cn1c(=O)c2c(nc(Br)n2CCSc2nc3ccccc3o2)n(C)c1=O | 1.6%
35 | COc1ccc(S(=O)(=O)N(CCCN2CCCC2=O)Cc2cc3c(C)ccc(C)c3[nH]c2=O)cc1 | -2.2%
36 | C=CCn1nc(-c2ccccc2)c2c(C)onc2c1=O | 0.6%
37 | CCCCN(C(=O)c1ccc2ccccc2c1)c1c(N)n(CCCC)c(=O)[nH]c1=O | -0.4%
38 | COc1cc(CO)c(C2(CO)CCCC2)cc1OC | 3.1%
39 | COC(=O)C1=C(C)N(C)C(C)=C(C(=O)OC)C1c1cccc(Br)c1 | 19.8% (active)
40 | COc1ccc(-n2nnnc2SCc2nc(N)nc(N3CCOCC3)n2)cc1 | -2.1%
41 | O=C(COC(=O)C12CC3CC(CC(O)(C3)C1)C2)NC12CC3CC(CC(C3)C1)C2 | 4.1%
42 | CNC(=O)NC(=O)C(OC(=O)c1cccc(S(=O)(=O)N2CCCCC2)c1)c1ccccc1 (stereo unspecified) | 0.1%
43 | O=C(c1ccc(F)cc1)c1cn(Cc2ccc(F)cc2)c2cc3c(cc2c1=O)OCCO3 | -1.1%
44 | C[C@@H]1ON(C)[C@H]2C[C@H]3c4cc(N5CCN(C)CC5)ccc4CCN3C(=O)[C@@H]12 | -2.2%

Row | Structure (SMILES) | survival enhancement
45 | O=C(NN=Cc1ccccc1O)C(=O)NN=Cc1ccccc1O | -1.8%
46 | COC(=O)C1=C(Nc2ccc(C)cc2)C=C(C)C(C(=O)OC)C1c1ccc(F)cc1 (stereo unspecified) | -0.6%
47 | CCOC(=O)c1c(C)[nH]c(C(=O)NCCN2CCOCC2)c1C | -0.1%
48 | O=C(COC(=O)C1(c2ccc(F)cc2)CCCC1)N1CCNC1=O | 0.5%
49 | O=C(COC(=O)Cn1cnc2ccccc2c1=O)NCC12CC3CC(CC(C3)C1)C2 | -0.2%
50 | CCNC(=O)c1c(O)c2cccc3c2n(c1=O)CC3 | 8.3%
51 | CN(C)S(=O)(=O)c1ccc(N2CCCC2)c(C(=O)Nc2ccc(Br)cc2F)c1 | -0.6%
52 | CCC1CCCCN1CCNS(=O)(=O)c1ccc2c(c1)CCN2C(C)=O (stereo unspecified) | -1.5%
53 | COc1ccc2c(c1)cc1n2CCN=C1NN | 3%
54 | O=c1[nH]cccc1-c1nc2ccccc2n1Cc1ccc(Cl)cc1 | 1.9%
55 | O=C(OCCN1C(=O)c2ccccc2C1=O)[C@@H]1CC(O)CN1S(=O)(=O)c1ccccc1[N+](=O)[O-] (stereo partly specified) | -1.2%
56 | CC(C)Oc1ccc(S(=O)(=O)N2CCOCC2)cc1NC(=O)C1CSC2(C)CCC(=O)N12 (stereo unspecified) | -0.5%
57 | O=C1CCC[C@@H]2CC(N3CCCCC3)C[C@@H]3CCN1[C@H]23 (stereo partly specified) | -1.2%
58 | Cc1ccc(S(=O)(=O)N2CCN(C(=O)COC(=O)/C=C/c3cccc(Cl)c3)CC2)c(C)c1 | -0.9%
59 | CCC(Cc1ccccc1)NC(=O)C1CCCCC1 (stereo unspecified) | -0.3%
60 | CCCCSc1nnc2c(n1)OC=Nc1ccccc1-2 | 1%
61 | CCCS(=O)(=O)Nc1c(C(=O)O)[nH]c2ccccc12 | 0.3%
62 | CCN(CC(=O)Nc1ccc(Cl)c(S(=O)(=O)N(C)C)c1)Cc1nc2ccccc2c(=O)[nH]1 | -0.1%
63 | Cc1cccc(-n2c(SCC(N)=O)nc3c(c2=O)C2(CCCCC2)Cc2ccccc2-3)c1 | -2.5%
64 | COCCC(=O)N1CCC(Oc2ccc(C(=O)NCc3ccon3)cc2)CC1 | -0.4%
65 | O=C(CNCCC1=CCCCC1)Nc1ccccc1N1CCCCCC1 | -0.7%
66 | CCCCNC(=O)CCn1nc(-c2ccc(Cl)cc2)ccc1=O | 0%

Row | Structure (SMILES) | survival enhancement
67 | CC[C@H]1OC(=O)[C@H](C)[C@@H](O[C@H]2C[C@@](C)(OC)[C@@H](O)[C@H](C)O2)[C@H](C)[C@@H](O[C@@H]2O[C@H](C)C[C@H](N(C)C)[C@H]2O)[C@](C)(O)C[C@@H](C)[C@@H]2N[C@@H](COCCOC)O[C@H]([C@H]2C)[C@]1(C)O | 1.7%
68 | COC(=O)C(C)Sc1ccc2nnc(-c3cccc(F)c3)n2n1 (stereo unspecified) | 1.5%
69 | COC(=O)C1NN=C(C(=O)c2ccc(Br)cc2)C1c1cccc(Br)c1 (stereo unspecified) | 2.6%
70 | O=C(Nc1cccc2cccnc12)c1ccc2sc([C@H]3C[C@H](O)[C@@H](CO)O3)nc2c1 | -1.8%
71 | O=S(=O)(/N=C(/Nc1ccccc1)c1ccccc1)c1cccs1 | 4%
72 | CC1(C)CC(N(Cc2ccccc2)C(=O)Cc2ccccc2)CCO1 (stereo unspecified) | -0.5%
73 | CC1CCCCC1NC(=O)Cn1c(=O)cnc2ccccc21 (stereo unspecified) | -0.7%
74 | CNC(=O)c1nnc(Cc2ccc(Cl)cc2)o1 | 0.3%
75 | CC(C)C[C@H](NC(=O)C1CCC(CNC(=O)[C@@H]2CCCN2C(=O)OC(C)(C)C)CC1)C(=O)O (stereo partly specified) | 0.8%
76 | CCC(=NC1CC(C)(C)NC(C)(C)C1)C1=C(O)CC(C)(C)CC1=O | -1.8%
77 | Cc1nccn1-c1ccc(NC(=O)[C@H]2O[C@@H](n3cnc4c(N)ncnc43)[C@H](O)[C@@H]2O)cc1 | 1.4%
78 | CCC(=O)c1ccc(OCC(O)CN2C(=O)NC(C)(C)C2=O)cc1 (stereo unspecified) | 0.2%
79 | CC(C)(C)C(=O)NCCCNc1ccc([N+](=O)[O-])cc1 | -0.5%
80 | O=C1CC2(CCCC2)C(=O)N1CN1CCN(S(=O)(=O)c2ccc(F)cc2F)CC1 | -0.8%
81 | CCN(CC)C(=O)Oc1ccc(OC(=O)N(CC)CC)cc1 | -2.3%
82 | Cc1ccccc1N1CCN(Cc2nc(Cc3ccccc3F)no2)CC1 | -0.1%
83 | C=CC(COCc1ccccc1)N(CC(=O)OC)S(=O)(=O)c1cc(Br)ccc1OC (stereo unspecified) | -0.4%
84 | CC(/C=C/c1ccco1)=N/NC(=O)C1COc2ccccc2O1 (stereo unspecified) | -0.2%
85 | COc1ccc(CCNC(=O)CN2C(=O)COc3ccc(S(=O)(=O)N4CCCC4)cc32)cc1OC | 0.4%
86 | CC1(C)COC(c2cccn2Cc2ccccc2Cl)=N1 | 4.1%
